IL-1B inflam inh: inhibitors of inflammasome signaling (IL-1 beta secretion); THP-1 LPS/ATP IL-1B secretion, AlphaLISA, 16 h; active compounds read low; activity change, % at 57.5 µM; actives 4.7% (n = 360,000); AID 743279; in the data active = activity change below about -50%; inconclusive = mostly about -30% to -49%
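Secreted IL-1B measured by AlphaLISA bead assay after 16 h compound exposure of THP-1 cells; compounds (final up to 57.5 uM) added 1 h before LPS (250 ng/mL) and ATP (1.25 mM) stimulation; lower signal means less secretion.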
DT40 TDP1 no CPT: qHTS for Inhibitors of human tyrosyl-DNA phosphodiesterase 1 (TDP1): qHTS in cells in absence of CPT | DT40 Tdp1-/- hTDP1 cells, no CPT, ATP luminescence, 48 h | actives 15% (n = 420,000) | Potency, µM (doses to about 46.2 µM), hits mostly inhibitors | AID 686978, 2013; note: nearly all actives have a fitted effect of over 55% in size
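Stably hTDP1-transfected Tdp1-null chicken DT40 cells were treated with library compounds minus camptothecin and grown for at least 48 hr at 37 °C, after which cellular ATP was quantified by luminescence.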
HT1080NT lethal: kills 2HG-producing HT-1080-NT fibrosarcoma cells. HT-1080-NT fibrosarcoma viability, CellTiter-Glo ATP luminescence, 48 h. Potency, µM (highest dose often 46.1 µM), most hits filed as cytotoxic. actives 1.6% (n = 360,000);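 note: NT is the 2HG producing partner of a matched IDH1 knockdown line; nearly all actives have a fitted effect of over 55% in size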
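Viability by CellTiter-Glo luminescence after 48 h compound exposure at 37C of HT-1080-NT cells (750/well, RPMI, 5% FBS). % activity scaled between DMSO wells and medium-only wells, then curve-fitted and categorized by curve class.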
TDP1 cell CPT: growth inhibition of DT40 Tdp1-/-;hTDP1 cells with camptothecin (screen for TDP1 inhibitors) | actives 12% (n = 420,000) | Potency, µM (titrated, usually from 46.2 µM), most hits filed as inhibitors | chicken DT40 Tdp1-/-;hTDP1 cells + 20 nM CPT, ATP luminescence, 48 h | AID 686979; note: nearly all actives have a fitted effect of over 55% in size
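Chicken DT40 Tdp1-/- cells complemented with human TDP1, 400 cells/well, exposed to compounds plus 20 nM camptothecin for at least 48 h at 37 C; viability read as ATP content by CellTiter-Glo luminescence.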
HT1080 IDH1KD tx: kills HT-1080 cells with IDH1 knockdown; HT-1080 IDH1 knockdown viability, ATP luminescence, 48 h; Potency, µM (series often up to 46.1 µM), hits mostly cytotoxic; actives 2% (n = 360,000)
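CellTiter-Glo luminescence after 48 h compound exposure at 37 degrees C of IDH1-knockdown HT-1080 cells in 5% FBS RPMI. %Activity scaled between DMSO wells and cell-free media wells, with curves fitted and assigned curve classes.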
Hits are given with their value; i = inactive; ? = inconclusive; nt = not tested or not shown; [ ] = remark or other dose. The list is not random: actives were taken first. Their share in the collection is about 19%. Unless noted, calls come from the whole dose curve; as a rule, active = well fitted curve in the direction sought with a large enough effect; inconclusive = small, poorly fitted or top-dose-only effect, or another doubt; inactive = no such curve, though single readings can be large; an effect the other way counts as inactive or inconclusive.

SMILES	IL-1B inflam inh	DT40 TDP1 no CPT	HT1080NT lethal	TDP1 cell CPT	HT1080 IDH1KD tx
COCCN(CC1CCCN(C2Cc3ccccc3C2)C1)C(=O)CCC(C)=O (stereo unspecified)	i	i	i	i	i
Cc1cccc(CN2CCN(C(c3ccccc3)c3ccc(Cl)cc3)CC2)c1 (stereo unspecified)	i	7.31µM	?	?	?
COc1cc(NC(=O)N2CCNC2=O)cc(C(=O)Nc2cccc(C(F)(F)F)c2)c1	i	4.11µM	4.61µM	3.66µM	5.8µM
COc1ccccc1CNC(=O)C[C@@H]1C[C@H]2c3cc(NC(=O)c4ccc5c(c4)OCO5)ccc3O[C@H]2[C@@H](CO)O1	i	?	i	?	i
O=C(CN1C(=O)c2ccccc2C1=O)NCC1Cc2cccc(-c3ncccn3)c2O1 (stereo unspecified)	nt	i	nt	i	nt
COC(=O)CNC(c1ccccc1)c1cc(Br)ccc1N (stereo unspecified)	i	?	i	i	i
CCOC(=O)C1=C[C@@H](C(C)(C)C)N(S(=O)(=O)c2ccc(C)cc2)[C@H]1c1ccc(OC)cc1	i	20.6µM	i	?	i
O=C1[C@H]2[C@H](C=CC[C@H]2C(=O)N2CCOCC2)CCN1Cc1ccccc1	i	i	i	i	i
Cc1ccc(Sc2ccc([N+](=O)[O-])cc2[N+](=O)[O-])nc1	-188	2.9µM	16µM	2.6µM	23µM
COCCCn1cc(CN2CC(N3CCN(C)CC3)CS2(=O)=O)nn1 (stereo unspecified)	i	i	i	i	i
Cc1c(C(=O)NCc2cccnc2)sc2nc(-c3ccccc3)cn12	i	16µM	nt	i	nt
COc1cccc(/C=N/N=C(\N)c2nonc2N)c1O	i	0.92µM	?	0.0065µM	i
CCCCOc1ccc(-c2cc(C(=O)NNC(=S)NCC)c3ccccc3n2)cc1	?	20.6µM	17.8µM	23.1µM	?
O=c1c2ccccc2nc(N/N=C/c2c(O)ccc3ccccc23)n1O	i	5.2µM	?	3.7µM	?
CCc1ccc(CNC(=O)c2ccc3c(c2)NC(=O)C(N2CCOCC2)S3)cc1 (stereo unspecified)	i	i	?	23.1µM	i
CCNc1nc(Oc2ccc(OCC(=O)OC)nn2)nc(N2CCOCC2)n1	nt	i	nt	i	nt
Cc1cccc(N2CCN(C(=O)c3ccc4ccccc4c3)CC2C)c1 (stereo unspecified)	?	?	i	?	i
CCCCOc1cccc(C(=O)Nc2ccc(S(=O)(=O)Nc3nnc(CC)s3)cc2)c1	i	i	i	i	i
CCc1nc2ccc(C(=O)N3CCN(C(=O)c4ccco4)CC3)cn2c1N(CC)Cc1cccc(Br)c1	i	23.1µM	i	14.6µM	i
CN(C)n1cnc2ccsc2c1=O	i	i	i	i	i
N#Cc1ccc(C(=O)N2CCN(c3ncccn3)CC2)cc1	i	i	i	i	i
O=C(c1cccc(C(F)(F)F)c1)N1CCc2c([nH]c3ccccc23)C1C(F)(F)F (stereo unspecified)	-83.1	?	?	?	?
CCc1ccc(C=C2SC(=S)N(CCCC(=O)Nc3ccc(C(=O)O)cc3)C2=O)cc1	i	18µM	i	?	i
O=C(NN=C1CCCC1)c1ccc(Cl)cc1	i	i	i	i	i
COc1cc2cc(CCCOC(=O)CCC(=O)O)oc(=O)c2cc1OC	i	i	i	i	i
SMILES	IL-1B inflam inh	DT40 TDP1 no CPT	HT1080NT lethal	TDP1 cell CPT	HT1080 IDH1KD tx
O=C(NN1C(=O)NC2(CCCCC2)C1=O)c1ccc(-c2ccccc2Cl)o1	?	i	i	?	i
COc1cccc(N2CCN(c3ncnc4onc(-c5ccc(Cl)cc5)c34)CC2)c1	nt	16µM	nt	?	nt
CC(=O)c1ccc(OCc2cc(C(=O)N3CCCCC3c3cccnc3)no2)cc1 (stereo unspecified)	?	18µM	i	21µM	?
CCCN1CNc2c(c(=O)[nH]c(=S)n2CCc2ccc3c(c2)OCCO3)C1	nt	?	i	?	i
CSc1ncccc1C(=O)Nc1nc(C(C)(C)C)cs1	i	?	i	i	i
COc1cccc(CNC(=O)C2CCCN(S(=O)(=O)c3ccc4c(c3)C(C)(C)C(=O)N4C)C2)c1 (stereo unspecified)	i	?	i	15µM	i
